The assay relates to LXRa homodimer (NR concentration 270 nM). Put plainly: PBM binding z-score (relative to random genomic background probes); higher = stronger binding; sequences stand for … in GC…GCGATTGACAGCGTAGAATGAAGG
The procedure, abridged:
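Random background probes are the reference for binding z-scores. These scores derive from regression-normalized fluorescence on custom Agilent 4×180K protein-binding microarrays incubated 1 h with ligand-free nuclear receptor dimers. Binding was detected with antibodies against each partner (one per run).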
For ATCGAAAGATCGTGAGGTGAGTATACAGAAAGGC, the PBM binding z-score was 0.0924.

With CCTCGGAGGACCACAGGAGGTCAGAGCTGCCAGA, the PBM binding z-score came out at 0.525.

Take TCGAGTAGGTTACCAATGGGGTATTCAGCTTTCT: the PBM binding z-score was -0.345.

Turning to AGAACGAGGGCACGCTGAGATGATAGCAGAGTAG, the PBM binding z-score was -0.425.

For ATCTCTAAGTAAAGTTCAGTGAAAGATCGATAGA, the PBM binding z-score worked out at 1.87.

With TCTTGTAGATCAAAAGAGGTTAAGAAAGTGCGCT, the PBM binding z-score is -0.0772.

As to ATATGTAGGTTAAGGGTCATTCAGGTTGGTTCGC, the PBM binding z-score amounted to 3.62.

CGAACTAGGTCACTGACAGGACAGTGAATAGTAA gave a PBM binding z-score of -0.0136.

CCTACTGGGCCATCACGTCATTGATATCAACGTT had a PBM binding z-score of -0.158.

Consider ACCATTAGTTGAGACGAGGGCAACCGATAGGTTG, for which the PBM binding z-score worked out at 3.5e-05.

TCGAGTAGGTTACCAATGGGGCATTCTGCTTTCT displayed a PBM binding z-score of -0.471.

Regarding CAAACTAGGTCAAGAGGTCAATGTCCGCTTCCCG, the PBM binding z-score stood at 5.74.

Consider TAGCCTAGGTCATTCATGGGCCAGTATAGAAAGC, for which the PBM binding z-score is 0.512.

Take GCTTACGGGTCAAAGGTAATAGCATGAATAGAAT: the PBM binding z-score is -0.0184.

Turning to TTACCAAGGTAAAGGTCGTTGATCCCTCTGTAGA, the PBM binding z-score was found to be 0.635.

In the case of TCTTGTAGATCAACAGGGGGTTAAGAAAGATCGA, the PBM binding z-score amounted to 0.266.

CAAACTAGGTCAAGGCCAAAGTCGGTTTGTGCCA came in with a PBM binding z-score of 0.111.

In turn, CCAGACAGTTGAGAAGGTAACTCAGCCTCGATTA registered a PBM binding z-score of 0.398.

The values are drawn from the supplement of paper PMC6555819.
